Test results published in PubChem BioAssay (NCATS).
Inconclusive results are not listed. Unmarked numbers belong to inactive results. Calls follow the shape of the dose curve; as a rule, active = well fitted inhibition curve with a large enough effect; inconclusive = small, poorly fitted or top-dose-only effect; inactive = no such curve, though single readings can be large or run the other way.

tested on: Zika virus NS2B-NS3 protease (unlinked complex); test: Primary screen GU Rhodamine qHTS for Zika virus inhibitors: Unlinked NS2B-NS3 protease assay (AID 1347159); details: Recombinant ZIKV NS2B-NS3 protease, Rhodamine110 substrate fluorescence; series mostly up to 107 µM; activity change, negative = inhibition: at the top concentration; also: nearly all actives have a fitted effect of over 60% in size
From the text: Avindra Nath, Ph.D., National Institute of Neurological Disorders and Stroke (NINDS), Bethesda, MD
Radhakrishnan Padmanabhan, Ph.D., Georgetown University (GU), Washington D.C.
Zika Virus causes congenital defects, including microcephaly and is associated with Guillain-Barre syndrome, eningoencephalitis and myelitis in infected adult. […] Using a target-based approach, we hope to establish a screening paradigm to uncover novel, cell-active NS2B-NS3 protease (Zika Virus) specific inhibitors from NCATS' collection of small molecules using qHTS.
Four assay panel was created to identify potential Zika Virus inhibitors. Namely, (1) GU unlinked NS2B-NS3 AMC tagged protease qHTS, (2) GU unlinked NS2B-NS3 Rhodamine tagged protease qHTS, (3) NINDS linked NS2B-NS3 AMC tagged protease qHTS, (4) NINDS linked NS2B-NS3 Rhodamine tagged protease qHTS. Active compounds were re-acquired and re-screened to confirm inhibition. Inhibitors were further screened against various confirmatory and counterscreens in dose response format.
Early Translation Branch (ETB)
National Center for Advancing Translational Sciences (NCATS), Rockville, MD
National Institute of Health (NIH), Bethesda, Maryland
Padmanabhan lab provided the NS2B hydrophilic domain and NS3 protease domain in a noncovalent complex used for the unlinked assay. Control compound aprotinin is obtained from Thermo Scientific (#78432; Waltham, Massachusetts). Rhodamine110 substrate ([N-Cbz]-Nle-Lys-Arg-Arg-Rhod110-Arg-Arg-Lys-Nle-[N-Cbz]) was purchased from either Genscript or Bachem.
1536-well Protease (Rhodamine110 Substrate) Assay:
Briefly, 3 microL of enzyme (25 nM final concentration), in assay buffer (10 mM Tris-HCl pH 8.0 with 0.01% Tween 20) were dispensed into a 1,536-well solid-bottom black plate (Greiner Bio One, Monroe, NC). Twenty-three nL of compounds (final concentration range 7.28 nM to 114 microM) or control Aprotinin (final concentration range 3.47 nM to 114 microM) were transferred via Wako Pin-tool (Wako Automation, Richmond, VA). Samples were incubated (room temperature, protected from light) for 15 minutes followed by a 1 microL Rhodamine110 substrate addition (1.5 microM final concentration). Plates were then immediately read on a ViewLux High-throughput CCD imager (PerkinElmer, Waltham, MA) equipped with FITC fluorescence optics (480(20) nm excitation, 540(25) nm emission), then incubated (room temperature, protected from light) for 15 minutes (~15% conversion). The change in fluorescence intensity over the 15-minute reaction period was normalized against no-inhibitor and no-enzyme controls and the resulting percent inhibition data were fitted to a 4-parameter Hill equation. Aprotinin was used as intraplate control.
% is scaled to controls: 0 for no effect and ±100 for the full control effect.

Row | SMILES | activity change, negative = inhibition
1 | Cc1nnc2n1-c1sc(CCc3ccc(CC(C)C)cc3)cc1C(c1ccccc1Cl)=NC2C (configuration not stated) | 3.65%
2 | O=C(N[C@H]1N=C(c2ccccc2F)c2cccc3c2N(CC3)C1=O)c1cc2ccccc2[nH]1 | 17.4%
3 | O=C(O)CCCCCCNC1c2ccccc2CCc2ccccc21 | 4.32%
4 | CCOC(=O)c1ncn2c1CN(C)C(=O)c1c(I)cccc1-2 | 6.14%
5 | CCOC(=O)NC(C)(C)Cc1ccc(Cl)cc1 | 0%
6 | O=C(N[C@@H]1N=C(c2ccccc2F)c2cccc3c2N(CC3)C1=O)c1cc2ccccc2[nH]1 | 0% [at 32.5 µM]
7 | CCCC[N+]1(C)[C@@H]2CC(OC(=O)[C@H](CO)c3ccccc3)C[C@H]1[C@@H]1O[C@@H]12 (some centres not stated) | 23.8%
8 | CC[C@H]1C[C@H]2[C@@H]3CCC4=CC(=O)CC[C@@H]4[C@H]3CC[C@]2(C)[C@H]1O | 8.13%
9 | COc1ccc2c(C(=O)c3ccc(Cl)cc3)c(C)n(CC(=O)O)c2c1 | 21.3%
10 | C[C@]12CC[C@H](O)CC1=CC[C@@H]1[C@@H]2CC[C@]2(C)C(=O)CC[C@@H]12 | -1.31%
11 | CCCOC(=O)Cc1ccc(OCC(=O)N(CC)CC)c(OC)c1 | 0% [at 57.1 µM]
12 | CCOC(=O)c1cncn1C(C)c1ccccc1 (configuration not stated) | -8.81%
